# Screens from PubChem.
# PNC inhibitor – inhibitors of perinucleolar compartment assembly | activity change (PNC), negative = inhibition, % at 10 µM | PC3M PTB-GFP, PNC prevalence imaging, 16 h; stronger effect = lower value | AID 2417 | 140,000 compounds, 3.1% hits;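 active means readout at or below -70, meaning at least 70% loss of cells showing the perinucleolar compartment, a nuclear body marking cancer cells; inconclusive means readout between -30 and a set limit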
#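 Read-out is percentage of cells bearing a perinucleolar compartment, from automated 20x imaging of fixed, Hoechst-stained PC3M PTB-GFP cells. Cells were seeded 4 h, then exposed 16 h to compound (23 nl of library stock) in duplicate plates.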
# ALDH1A1 inh – blocks purified human ALDH1A1 activity; Potency, µM (highest dose often 75.3 µM), hits mostly inhibitors; Purified ALDH1A1, NADH fluorescence, propionaldehyde substrate; 220,000 compounds, 7.3% hits
# Target sequence (P00352 whole entry, looked up): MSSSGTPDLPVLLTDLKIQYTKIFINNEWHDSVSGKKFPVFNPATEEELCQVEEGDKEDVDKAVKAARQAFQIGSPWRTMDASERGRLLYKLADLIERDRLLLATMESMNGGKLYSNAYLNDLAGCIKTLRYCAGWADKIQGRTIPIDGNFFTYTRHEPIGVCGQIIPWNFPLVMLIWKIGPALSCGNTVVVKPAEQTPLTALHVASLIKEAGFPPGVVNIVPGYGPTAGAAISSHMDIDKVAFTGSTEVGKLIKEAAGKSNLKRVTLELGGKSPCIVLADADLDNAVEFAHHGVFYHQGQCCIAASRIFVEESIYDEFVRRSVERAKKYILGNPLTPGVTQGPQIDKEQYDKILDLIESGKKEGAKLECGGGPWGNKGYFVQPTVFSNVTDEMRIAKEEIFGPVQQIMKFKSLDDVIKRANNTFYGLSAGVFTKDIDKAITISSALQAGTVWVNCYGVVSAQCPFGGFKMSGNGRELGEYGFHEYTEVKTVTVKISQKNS
# IMPase cell inh – IMPase inhibition in cells. CHO-M1 cells, IP1 accumulation, HTRF TR-FRET ratio. AID 901. inhibition (IP1 accumulation), % at 46.1 µM. 120,000 tested, under 10 active; active means well fitted curve in the direction sought with a large enough effect in the signal ratio, not every such curve was filed as active; inconclusive means small, poorly fitted or top-dose-only effect, or a change in a side signal; inactive means no such curve, though single readings can be large or run the other way; the % refers to the signal ratio;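 further: cells stimulated with carbachol in lithium chloride buffer; higher means more IMPase inhibition seen as more IP1 and lower FRET ratio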
#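 Cellular IMPase inhibition is scored as a rise in cytosolic IP1, detected by competitive TR-FRET between d2-labelled IP1 and a europium anti-IP1 antibody. M1-expressing CHO cells were stimulated with carbachol for 30 min at 37C, with lithium (50 mM LiCl) present in the buffer.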
# IMPase Li cell – IMPase inhibition in cells with lithium potentiation. CHO-M1 cells, IP1 TR-FRET (IP-One), carbachol + lithium. 210,000 compounds, 0.35% hits. AID 1457. Potency, µM (highest dose often 59.4 µM), hits mostly inhibitors; active means well fitted inhibition curve with a large enough effect; inconclusive means small, poorly fitted or top-dose-only effect; inactive means no such curve, though single readings can be large or run the other way;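 further: IP1 builds up when IMPase is blocked and the TR-FRET signal falls; nearly all actives have a fitted effect of over 50% in size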
#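 CHO cells stably expressing M1 receptor (2000/well, cultured 16–30 h) treated 30 min at 37C with compound plus low lithium. Cytosolic IP1 by TR-FRET (665/620 ratio and 620 channel) after 10 min lysis; AC50 by Hill fit.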
# HPGD inh – HPGD (human) dehydrogenase inhibition | P15428 | AID 894 | Potency, µM, most hits filed as inhibitors | purified HPGD, NADH fluorescence kinetic, PGE2 substrate | 150,000 compounds, 4.3% hits
#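 20 nM HPGD preincubated 15 min at room temperature with compound in 50 mM Tris-HCl pH 8, 0.01% Tween 20. Started with 1 mM NAD+ and 30 uM prostaglandin E2; NADH fluorescence (360/450 nm) read 5 times over 30-s intervals, last minus first.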
# Numbers stand for hits; - = inactive; ? = inconclusive; . = no result shown; ! = not confirmed by another sample; [ ] = another dose, or the depositor's remark. Only some compounds are listed: those with a hit (about 11% of all), similar ones and a draw of the others. Unless noted, the call rests on the fitted dose curve; in most records, active means well fitted inhibition curve with a large enough effect (not every such curve was filed as active); inconclusive means small, poorly fitted or top-dose-only effect, or another doubt; inactive means no such curve, though single readings can be large or run the other way.
SMILES,PNC inhibitor,ALDH1A1 inh,IMPase cell inh,IMPase Li cell,HPGD inh
O=C1C2C3C=CC(C3=C(c3ccccc3)c3ccccc3)C2C(=O)N1Cc1ccccc1 (configuration not stated),-,1.1µM,-,-,40µM
COc1ccccc1N(CC(=O)Nc1cccnc1)S(=O)(=O)c1ccccc1,-,?,-,-,14.1µM
CC(=O)N1CCN(CC(=O)Nc2cc([N+](=O)[O-])ccc2Cl)CC1,.,35µM,.,-,.
COc1cc2c(cc1NC(=O)Cc1ccc(C)cc1)oc1ccccc12,?,?,.,-,?
COC(=O)C/C=C1\c2ccccc2[C@H](OC)[C@H]1C,.,-[13.5 µM],.,.,.
NNC(=O)c1ccc(COc2ccc3c(c2)CCC3)cc1,?,7.9µM,-,-,-
CCOC(=O)c1cc(C)n(CCc2ccccc2)c1C,-,-,-,-,-
CCN(CC)c1ccc(NC(=O)c2ccc(=O)[nH]c2)cc1S(=O)(=O)Nc1ccccc1OC,.,3.98µM,.,-,.
CCC(CC)NC(=O)COC(=O)c1cc(Br)ccc1Cl,?,-,.,-,32µM
CC[C@H](C)[C@@H](NC(=O)O[C@@H]1C(=O)c2cc(Br)ccc2O[C@H]1c1ccc2c(c1)OCO2)C(=O)OC,-,25µM!,.,-,-
COc1cc(CCC(=O)Nc2cccc(S(=O)(=O)N(C)C)c2)cc(OC)c1OC,-,-,.,-,-
COc1cccc(C(=O)Nc2cccc(-c3nc4ncccc4o3)c2C)c1,-,?,-,-,-
COc1ccc(-c2nn(-c3ccccc3)cc2/C=C(\C#N)S(=O)(=O)c2ccccc2)cc1OC,-,8.9µM,.,-,-
CCCCNC(=O)Cn1cnc2c(cnn2-c2ccc(C)c(C)c2)c1=O,-,-,-,?,-
CC(C)[C@@H](CC(=O)N[C@@H]1CCNC[C@H]1C(=O)N[C@H](CC(=O)N[C@@H](CCC(=O)O)CC(=O)O)Cc1c[nH]c2ccccc12)NC(=O)C[C@H](CO)NC(=O)[C@@H]1CNCC[C@H]1N,.,-,.,-,-
Cc1cc(C)c2[nH]c(=O)c(CN(CC3CCCO3)C(=S)NCc3ccco3)cc2c1 (configuration not stated),-82,?,.,-,-
Fc1ccc(CSc2nnc(-c3cnccn3)n2Cc2ccco2)cc1,-,-,-,-,-
S=C(Nc1ccccc1)Nn1cnnc1,-,6.3µM,.,-,14µM
O=C(Nc1nccs1)c1ccccn1,.,-,.,-,.
O=C(NCc1ccccc1)N[C@@H](Cc1ccccc1)C(=O)O,?,-,-,-,-
CCOC(=O)CSc1nc(C)cc(C)n1,-,-,-,-,-
O=c1[nH]c(C(F)(F)F)nc2c1nnn2Cc1ccccc1F,-,-,-,-,18µM
CCOc1ccc(NC(=S)NNC(=O)CC(C)O)cc1 (configuration not stated),.,-,.,-,.
CCN(CC(=O)NCc1cccs1)C(=O)c1ccc(S(=O)(=O)N(C)C)cc1,.,-,.,-,.
CCOC(=O)C1CCCN(C(=O)COc2ccc(N(C)S(=O)(=O)c3ccc(F)cc3)cc2)C1 (configuration not stated),.,-,.,-,.
SMILES,PNC inhibitor,ALDH1A1 inh,IMPase cell inh,IMPase Li cell,HPGD inh
CC(C)C(=O)Nc1ccc(C(=O)N2CCCCCC2)cc1,-,-,-,-,2µM
O=C(C1=C[C@@H]2[C@H]3C(=O)N(c4ccccc4)C(=O)[C@H]3[C@@H](C(=O)c3ccc(Cl)cc3)N2C=C1)c1ccccc1,-,20µM,.,-,-
CCOc1ccc(C(=O)NN2C(=O)C3C4C=CC(O4)C3C2=O)cc1 (configuration not stated),-,12.6µM,-,-,-
CCOC(=O)CC(NC(=O)CCc1c(C)nc2ncnn2c1C)c1ccc(C)cc1 (configuration not stated),.,-,.,-,.
O=C(NC(Cc1c[nH]c2ccccc12)C(=O)Nc1ccc(F)c([N+](=O)[O-])c1)c1cccs1 (configuration not stated),-119,-,-,-,-
O=C(N/N=C/C(Br)=C\c1ccccc1)c1n[nH]c2c1CCC2,?,?,-,-,?
NC[C@@H]1O[C@@H](O[C@H]2[C@@H](O)[C@H](O[C@@H]3[C@H](O)[C@H](N)C[C@H](N)[C@H]3O[C@@H]3O[C@@H](CO)[C@H](O)[C@H](O)[C@@H]3N)O[C@H]2CO)[C@H](N)[C@H](O)[C@@H]1O,.,.,-,.,.
Cc1ccc2c(c1)nnn2C1CCN(CC(=O)NNC(=O)c2ccco2)CC1,.,-,.,-,.
Cn1/c(=N/NC(=O)c2ccccc2F)sc2ccccc21,.,-,.,-,.
CN(C)c1nc(N/N=C/c2c[nH]c3ccccc23)nc(N2CCOCC2)n1,.,19µM,.,-,.
CO[C@H]1COC(=O)[C@@H](Cc2ccccc2)NC(=O)[C@@H](C)COC(=O)C/C=C\[C@@H]1C,.,-[13.5 µM],.,.,.
COc1ccc(Nc2nnc(SCc3cc([N+](=O)[O-])cc4c3OCOC4)s2)cc1,?,?,-,-,25µM
CN1c2cc3c(cc2N=C(c2ccc(C(=O)O)cc2)c2ccccc21)C(C)(C)CCC3(C)C,.,-,.,-,-
CCN1C(=O)S/C(=C/c2ccc(Sc3nc4ccccc4[nH]3)o2)C1=O,?,-,-,-,13µM
O=C1CS/C(=N/N=C2CCCC2)N1,.,-,.,-,.
COc1cccc(Nc2ncc3nc(C)c(=O)n(CCC#N)c3n2)c1,.,-,.,-,-
COCCNC(=O)CSc1ncnc2sccc12,-,-,-,-,18µM
CC(C)[C@H]1C(=O)C(C(N)=O)=C(O)[C@]2(O)C(=O)C3=C(O)c4c(O)ccc(N(C)C)c4C[C@H]3C[C@@H]12,.,.,-,.,.
Cn1cc(CN2CCc3c([nH]c4ccccc34)C2C2CCCCC2)cn1 (configuration not stated),.,13µM,.,-,.
c1coc(-c2nn3c(-c4ccco4)nnc3s2)c1,-,20µM,-,-,-
O=C(CSc1oc(-c2ccc(F)cc2)nc1S(=O)(=O)c1ccc(F)cc1)NCC1CCCO1 (configuration not stated),-,-,-,-,-
CCCCOc1nnc(-c2ccc(OCC)cc2)c2ccccc12,.,.,-,.,.
COC(=O)c1cccc(Cn2cc([N+](=O)[O-])cn2)c1,.,-,.,-,.
CCC(=O)/C=C/C1C(C)=CCCC1(C)C (configuration not stated),.,13µM,.,-,-
O=[N+]([O-])c1ccc(N/N=C/c2ccc[nH]2)cc1,-97,-,.,-,14µM
